Results filed as inconclusive are left out. A call without a number means that no potency is given here. Calls of active or inactive are those of the source. The call rests on the fitted dose curve; in most records, active means well fitted cell-killing curve with a large enough effect in the repeat runs; inconclusive means weak or mixed curves, or effect the other way; inactive means flat fitted curve, though single readings scatter.
assay: qHTS RealTime-Glo MT Cell Viability Assay in HepG2 cells - 0 hour (AID 1224889); conditions: RealTime-Glo luminescence; series mostly up to 76.8 µM; further: nearly all actives have a fitted effect of over 50% in size
Outline: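 Luminescence read-out: viable HepG2 cells reduce a prosubstrate to a NanoLuc substrate, giving a signal proportional to live cell number. Reads taken at 0, 8, 16, 24, 32 and 40 h of compound exposure at 37 C.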

Row | Compound | Potency
1 | CCOC(=O)C1CC(=O)C(=C(O)C2CC2)C(=O)C1 (stereo unspecified) | inactive
2 | CC(=O)Nc1ccc(C)c(Cl)c1 | inactive
3 | CCCCCCCCc1ccc(S(=O)(=O)O)cc1 | inactive
4 | CCOC(=O)C(Br)c1ccccc1 (stereo unspecified) | inactive
5 | CCOc1ccc2nc(N)sc2c1 | inactive
6 | CCCC(CCC)(C(=O)OCC)C(=O)OCC | inactive
7 | CCC/C=C/CO | inactive
8 | CC(=O)OC(C)OC(C)=O | inactive
9 | OC[C@H]1O[C@@H](O[C@H]2[C@H](O)[C@@H](O)[C@H](O)O[C@@H]2CO)[C@H](O)[C@@H](O)[C@H]1O | inactive
10 | CC(C)S | inactive
11 | Clc1cccc(-c2cc(Cl)cc(Cl)c2)c1 | inactive
12 | CCC1(C)NC(=O)NC1=O (stereo unspecified) | inactive
13 | CCN(CC)CCNC(=O)COc1ccc(Cl)cc1 | inactive
14 | CN(C)Cc1ccccc1 | inactive
15 | COc1ccc(S(=O)(=O)Nc2nnc(CC(C)C)s2)cc1 | inactive
16 | O=c1[nH]cnc2c1ncn2[C@@H]1O[C@H](CO)[C@@H](O)[C@H]1O | inactive

Source: PubChem BioAssay (Tox21)
